Data: PubChem BioAssay AID1159580 (chemical genetic matrix, 2015)
In all, about 5,500 compounds went through this assay and about 2,000 (36%) were called active. Roughly 18% stayed inconclusive and do not appear here. No stated cut-off is given here; in the data, active means normalized growth mostly below about 0.91 (no sharp cut-off); inconclusive means no clear call, values can overlap the other calls; inactive means mostly above about 0.92. The list shows a part of the results.

Experiment: chemical genetic growth profiling, strain panel (AID 1159580);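 further: tested at 20 µM; growth read once vehicle control cultures reached saturation at 30 °C; 1 = growth at the plate median or of vehicle wells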
Details: S. cerevisiae deletion strains, growth OD

Measured: normalized growth

CCN(CC)CCNC(=O)c1ccc(NC(C)=O)cc1
inactive: locus YAL040C, strain CLN3, stronger effect = lower value 0.985 | locus YDR150W, strain NUM1, stronger effect = lower value 0.975 | locus YER002W, strain NOP16, stronger effect = lower value 0.969 | locus YGR078C, strain PAC10, stronger effect = lower value 0.985 | locus YGR229C, strain SMI1, stronger effect = lower value 1.01 | locus YHR030C, strain SLT2, stronger effect = lower value 0.999 | locus YHR079C, strain IRE1, stronger effect = lower value 1.03 | locus YJL095W, strain BCK1, stronger effect = lower value 1.02 | locus YJR066W, strain TOR1, stronger effect = lower value 0.971 | locus YLR113W, strain HOG1, stronger effect = lower value 1.03 | locus YMR307W, strain GAS1, stronger effect = lower value 1.01 | locus YNL175C, strain NOP13, stronger effect = lower value 0.983 | locus YNL183C, strain NPR1, stronger effect = lower value 0.959 | locus YNL197C, strain WHI3, stronger effect = lower value 0.984 | locus YNL224C, strain SQS1, stronger effect = lower value 1.01 | locus YOR083W, strain WHI5 (second series), stronger effect = lower value 0.979 | locus YOR231W, strain MKK1, stronger effect = lower value 1.04 | locus YPL256C, strain CLN2, stronger effect = lower value 1.08
